In PubChem BioAssay one finds composite z-score and z-score data, which are given here for five compounds.

Calls of active or inactive are those of the source.

In experiment [1] the test system is Plasmodium falciparum Sir2 (PF13_0152, Sir2A). The experiment in a line: Plasmodium falciparum Sir2A binding compounds – biochemical, small-molecule microarray, 635 nm fluorescence, primary screen (AID 1098).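 Further: score merges spot fluorescence intensity with its signal-to-noise ratio.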 Conditions: fluorescence 635 nm, higher = more signal.
Experiment [2] can be described thus: probe aDKK1 binding to arrayed compounds – biochemical, biotinylated probe, 635/667 nm fluorescence, primary screen (AID 1099).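 Further: score merges 667nm spot fluorescence with signal to noise across triplicate slides.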 To be noted: small-molecule microarray, higher = more signal.
A short description of experiment [3]: probe aCHRDL2 binding to arrayed compounds – biochemical, biotinylated probe, 635/667 nm fluorescence, primary screen (AID 1100). Conditions: small-molecule microarray, higher = more signal.
Experiment [4] in a line: change in splice reporter luminescence, either direction, cell-based, HEK293, spliceosome inhibition project, primary screen (AID 1101).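 Further: HEK293 cells carrying a splicing-competent luciferase reporter gene; test concentration not given here.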 Conditions: HEK293 splicing luciferase reporter, 24 h, higher = more signal, called active from +8 up or from −8 down. For orientation: In a reporter assay the amount or activity of a reporter protein is the signal.
The target of experiment [5] is Fibroblast growth factor 10 (Homo sapiens) (UniProt O15520). The experiment in a line: compounds binding fibroblast growth factor 10 – biochemical, small-molecule microarray, 635 nm fluorescence, primary screen (AID 1102). Conditions: FGF10 binding, fluorescence 635 nm, higher = more signal.
Sequence of Fibroblast growth factor 10 (Homo sapiens) (O15520 whole entry, looked up): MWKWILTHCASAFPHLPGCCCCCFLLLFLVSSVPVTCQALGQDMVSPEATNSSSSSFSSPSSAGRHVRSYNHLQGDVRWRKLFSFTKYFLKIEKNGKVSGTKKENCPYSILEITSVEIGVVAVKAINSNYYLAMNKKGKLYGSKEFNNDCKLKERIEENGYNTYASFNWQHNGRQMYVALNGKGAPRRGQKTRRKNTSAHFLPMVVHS
Experiment [6] concerns glycogen synthase kinase-3 (GSK3A per assay name; protocol says GSK3B). The experiment in a line: compounds binding glycogen synthase kinase-3 – biochemical, small-molecule microarray, 635 nm fluorescence, GSK3A, primary screen (AID 1103). Further: the record names both GSK3A and GSK3B. Conditions: fluorescence 635 nm, higher = more signal.
Experiment [7] concerns the target Epidermal growth factor receptor (Homo sapiens) (UniProt P00533). The experiment in a line: compounds binding epidermal growth factor receptor – biochemical, small-molecule microarray, 635 nm fluorescence, primary screen (AID 1104).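 Further: score merges 667 nm emission intensity with spot signal to noise over triplicate slides.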 Conditions: EGFR binding, higher = more signal.
In experiment [8] the target is Follistatin-related protein 3 (Homo sapiens) (UniProt O95633). Kind of experiment: compounds binding follistatin-related protein 3 – biochemical, small-molecule microarray, 635 nm fluorescence, primary screen (AID 1105).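 Further: score merges emission near 667 nm and signal to noise per printed spot across three slides.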 To be noted: FSTL3 binding, higher = more signal.
Sequence of Follistatin-related protein 3 (Homo sapiens) (O95633 whole entry, looked up): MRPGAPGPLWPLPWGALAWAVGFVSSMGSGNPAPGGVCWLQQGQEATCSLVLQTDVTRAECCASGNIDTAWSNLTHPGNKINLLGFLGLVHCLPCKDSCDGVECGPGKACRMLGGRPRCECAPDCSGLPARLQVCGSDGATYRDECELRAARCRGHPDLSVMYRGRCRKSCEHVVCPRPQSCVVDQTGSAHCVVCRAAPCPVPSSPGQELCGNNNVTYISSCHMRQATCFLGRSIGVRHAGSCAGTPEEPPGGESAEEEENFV
Experiment [9] has as its target Dickkopf-related protein 1 (Homo sapiens) (UniProt O94907). Kind of experiment: small molecules binding DKK1 protein – biochemical, small-molecule microarray, 635 nm fluorescence scan, primary screen (AID 1106).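 Further: score merges emission near 667 nm with signal to noise over three replicate slides.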 To be noted: higher = more signal.
In experiment [10] the test system is Inhibin beta A chain (activin A). The experiment in a line: small molecules binding activin A – biochemical, small-molecule microarray, 635 nm fluorescence scan, primary screen (AID 1107).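 Further: mouse activin A protein probed at 4.33 µg/mL on printed slides; score merges bound-protein fluorescence near 667 nm with spot signal-to-noise.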 To be noted: INHBA, higher = more signal.
In experiment [11] the test system is Human papillomavirus type 1a protein E7 (residues 44-93). Kind of experiment: small molecules binding HPV E7 44-93 – biochemical, small-molecule microarray, residues 44-93, 635 nm fluorescence, primary screen (AID 1108).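 Further: E7 fragment applied at 1 µg/mL in TBST for 1 h at 4 C; score combines spot fluorescence with its signal to noise ratio.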 Conditions: fluorescence 635 nm, higher = more signal.
A short description of experiment [12]: hepatitis C replication reporter changes, two-sided – Huh7 cells, luciferase reporter, HCV replication inhibitor project, primary screen (AID 1109).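 Further: huh7 hepatoma cells harbouring a luciferase neomycin HCV replicon reporter; luciferase luminescence as measure of HCV replicon replication; test concentration not given here.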 To be noted: Huh7 HCV replicon luciferase reporter, 48 h; higher = more signal.
Experiment [13] has as its target Left-right determination factor 2 (Homo sapiens) (UniProt O00292). The experiment in a line: small molecules binding LEFTY2 protein – biochemical, small-molecule microarray, 635 nm fluorescence scan, primary screen (AID 1110). To be noted: higher = more signal.
The target in experiment [14] is Calmodulin-1 (Homo sapiens) (UniProt P0DP23). The experiment in a line: small molecules binding calmodulin-1 with EGTA – biochemical, small-molecule microarray, Cy5-labelled CALM1, profiling panel (AID 1111).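 Further: labelled calmodulin applied in Tris saline Tween buffer holding calcium plus EGTA and DTT.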 To be noted: Cy5-CALM1 binding fluorescence, higher = more signal.
The target is the same in experiment [15]. The experiment in a line: small molecules binding Ca-loaded calmodulin-1 – biochemical, small-molecule microarray, Cy5-labelled CALM1, plus calcium, artefact control for SMM control-protein annotation, profiling panel (AID 1112).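 Further: score merges spot fluorescence with signal to noise from triplicate slides.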 Conditions: Cy5-CALM1 binding fluorescence, higher = more signal.
Experiment [16] is described as follows: probe aWnt5a binding to arrayed compounds – biochemical, biotinylated probe, 635/667 nm fluorescence, primary screen (AID 1113).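 Further: score merges 667 nm fluorescence intensity with signal-to-noise per printed feature.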 To be noted: small-molecule microarray, higher = more signal.
Experiment [17] is described as follows: probe aShh binding to arrayed compounds – biochemical, biotinylated probe, 635/667 nm fluorescence, primary screen (AID 1114).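 Further: probe is biotin-labelled aShh protein from a stem cell growth factor screen; measures binding of labelled protein to compounds printed on the slide; score merges feature fluorescence at 667 nm with signal-to-noise.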 Conditions: small-molecule microarray, higher = more signal.
Experiment [18] in a line: probe aNog binding to arrayed compounds – biochemical, biotinylated probe, 635/667 nm fluorescence, primary screen (AID 1115).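 Further: probe is biotinylated aNog protein used at 0.15 µg/mL for 1 h at 4 C; z-score combines 667 nm fluorescence of each spot with its signal to noise.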 Conditions: small-molecule microarray, higher = more signal.
Experiment [19] deals with Torsin-1A-interacting protein 1 (Homo sapiens) (UniProt Q5JTV8). Kind of experiment: compound microarray binding of lysate hLAP1 – cell lysate, small-molecule microarray, COS7 lysate, 635/667 nm fluorescence, primary screen (AID 1116). Conditions: 635 nm fluorescence, higher = more signal.
Sequence of Torsin-1A-interacting protein 1 (Homo sapiens) (Q5JTV8 whole entry, looked up): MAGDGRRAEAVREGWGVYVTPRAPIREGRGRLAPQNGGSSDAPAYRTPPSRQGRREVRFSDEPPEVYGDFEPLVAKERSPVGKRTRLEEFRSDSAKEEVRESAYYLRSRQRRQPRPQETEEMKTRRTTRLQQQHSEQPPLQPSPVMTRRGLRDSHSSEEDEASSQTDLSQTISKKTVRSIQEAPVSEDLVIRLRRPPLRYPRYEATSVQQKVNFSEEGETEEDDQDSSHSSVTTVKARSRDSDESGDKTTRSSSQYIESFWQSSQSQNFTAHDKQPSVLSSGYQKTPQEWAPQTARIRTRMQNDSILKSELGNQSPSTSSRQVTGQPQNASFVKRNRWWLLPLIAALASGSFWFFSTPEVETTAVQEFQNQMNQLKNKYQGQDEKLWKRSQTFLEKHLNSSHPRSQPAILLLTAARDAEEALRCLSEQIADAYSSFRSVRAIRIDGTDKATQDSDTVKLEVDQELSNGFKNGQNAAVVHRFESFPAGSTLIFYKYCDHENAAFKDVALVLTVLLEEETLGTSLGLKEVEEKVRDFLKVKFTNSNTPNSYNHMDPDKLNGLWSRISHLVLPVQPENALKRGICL
Experiment [20] deals with Alpha-bungarotoxin (Bungarus multicinctus) (UniProt P60615). The experiment in a line: compounds binding labelled alpha-BTX control protein – biochemical, small-molecule microarray, Alexa647 label, 635/667 nm fluorescence, artefact control for SMM control protein annotation, profiling panel (AID 1117). To be noted: alpha-BTX-A647 binding fluorescence, higher = more signal.
Sequence of Alpha-bungarotoxin (Bungarus multicinctus) (P60615 whole entry, looked up): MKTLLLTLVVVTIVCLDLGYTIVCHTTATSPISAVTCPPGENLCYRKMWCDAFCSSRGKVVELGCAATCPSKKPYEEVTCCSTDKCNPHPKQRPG

Sequence of Left-right determination factor 2 (Homo sapiens) (O00292 whole entry, looked up): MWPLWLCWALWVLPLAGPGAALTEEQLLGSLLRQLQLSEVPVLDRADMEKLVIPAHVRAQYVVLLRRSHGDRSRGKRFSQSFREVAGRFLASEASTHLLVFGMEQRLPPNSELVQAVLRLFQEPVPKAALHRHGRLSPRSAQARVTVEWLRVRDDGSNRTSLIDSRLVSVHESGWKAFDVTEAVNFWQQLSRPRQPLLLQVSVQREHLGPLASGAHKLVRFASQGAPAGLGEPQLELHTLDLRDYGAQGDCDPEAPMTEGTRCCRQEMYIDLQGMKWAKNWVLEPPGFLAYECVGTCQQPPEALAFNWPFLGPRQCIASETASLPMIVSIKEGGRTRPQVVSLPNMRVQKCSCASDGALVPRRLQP
Sequence of Dickkopf-related protein 1 (Homo sapiens) (O94907 whole entry, looked up): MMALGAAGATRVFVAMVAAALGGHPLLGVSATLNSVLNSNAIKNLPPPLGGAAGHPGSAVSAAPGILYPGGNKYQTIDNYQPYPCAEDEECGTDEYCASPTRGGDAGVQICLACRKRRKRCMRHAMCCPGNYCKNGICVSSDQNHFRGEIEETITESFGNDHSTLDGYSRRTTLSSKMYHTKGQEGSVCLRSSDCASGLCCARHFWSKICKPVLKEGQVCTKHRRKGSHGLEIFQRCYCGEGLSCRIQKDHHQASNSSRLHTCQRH
Sequence of Epidermal growth factor receptor (Homo sapiens) (P00533 whole entry, looked up): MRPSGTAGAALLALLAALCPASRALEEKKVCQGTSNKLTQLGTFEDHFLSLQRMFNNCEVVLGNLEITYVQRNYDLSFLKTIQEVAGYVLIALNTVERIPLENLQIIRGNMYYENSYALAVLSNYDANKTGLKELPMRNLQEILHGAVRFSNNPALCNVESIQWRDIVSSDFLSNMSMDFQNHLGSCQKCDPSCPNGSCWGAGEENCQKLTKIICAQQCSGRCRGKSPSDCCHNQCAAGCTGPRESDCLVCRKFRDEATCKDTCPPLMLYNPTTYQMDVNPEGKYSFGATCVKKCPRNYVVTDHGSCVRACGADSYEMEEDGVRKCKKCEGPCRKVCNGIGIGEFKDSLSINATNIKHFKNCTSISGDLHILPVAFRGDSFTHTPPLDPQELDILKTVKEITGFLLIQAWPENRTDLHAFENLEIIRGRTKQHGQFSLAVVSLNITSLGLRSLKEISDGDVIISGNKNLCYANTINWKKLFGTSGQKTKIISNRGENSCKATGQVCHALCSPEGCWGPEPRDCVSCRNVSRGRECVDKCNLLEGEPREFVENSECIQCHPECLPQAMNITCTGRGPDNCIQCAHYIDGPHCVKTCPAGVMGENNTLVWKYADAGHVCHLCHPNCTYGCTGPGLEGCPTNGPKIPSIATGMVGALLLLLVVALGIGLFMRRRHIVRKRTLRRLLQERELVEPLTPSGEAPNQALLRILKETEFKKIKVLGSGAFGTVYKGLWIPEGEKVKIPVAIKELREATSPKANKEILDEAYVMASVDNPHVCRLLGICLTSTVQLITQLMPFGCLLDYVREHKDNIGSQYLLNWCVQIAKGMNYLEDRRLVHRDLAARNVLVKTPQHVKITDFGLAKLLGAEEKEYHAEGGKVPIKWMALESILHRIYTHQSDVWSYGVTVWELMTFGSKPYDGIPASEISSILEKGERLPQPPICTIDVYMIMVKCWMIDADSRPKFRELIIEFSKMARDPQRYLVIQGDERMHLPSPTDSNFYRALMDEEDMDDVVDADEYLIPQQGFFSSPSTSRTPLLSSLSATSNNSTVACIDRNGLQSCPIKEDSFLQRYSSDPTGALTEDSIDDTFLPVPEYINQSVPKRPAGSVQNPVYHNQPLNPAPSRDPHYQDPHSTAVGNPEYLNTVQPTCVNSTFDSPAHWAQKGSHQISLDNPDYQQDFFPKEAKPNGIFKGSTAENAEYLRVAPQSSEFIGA

As for `O=C1OCCC=C[C@H]2OC34C=CCN(Cc5ccccc5)C(=O)[C@H]3N(CCCCCO)C(=O)[C@@H]4C12` (stereo not given in full), the composite z-score in [1] was 1.96; in experiment [2], -0.285; in [3], 0.672; in experiment [5], -0.779; in experiment [6], 1.06; in [7], -0.744. For the same compound, the composite z-score in experiment [8] is -0.595; in [9] it was -1.19; in experiment [10], 0.141; in experiment [11], 1.1; in [13], -1.24; in experiment [14], -0.565. Besides, the composite z-score is 0.13 in [15]; -0.091 in experiment [16]; -0.154 in [17]; -0.177 in [18]; 1.95 in experiment [19]; -1.06 in [20]. For the same compound, the figures for the z-score in [4] and in experiment [12] were -0.34 (inactive) and -0.481, respectively.

In the case of `CCOC(=O)C[C@H]1[C@H](OC(=O)c2ccccc2-c2ccccc2)[C@@H](NC(=O)Cc2ccc(OC)cc2)c2cc(OCCCO)ccc2N1C(=O)c1ccccc1`, the composite z-score was -0.394 in [1]; -0.236 in experiment [2]; -0.0402 in [3]; 0.225 in experiment [5]; -1.28 in [6]; 0.192 in experiment [7]. The composite z-score in experiment [8] is -0.0572; in experiment [9], 0.232; in [10], 0.34; in experiment [11], 0.0712; in [13] it was -0.3; in experiment [14] it was -0.0521. For the same compound, the composite z-score in [15] was -0.317; in experiment [16], -0.0519; in [17], -0.327; in experiment [18] it was -0.443; in experiment [19] it was 0.246; in [20] it was -0.0826. Besides, the z-score is -0.258 (inactive) in [4] and -2.08 in [12].

Take `CC(C)NC(=O)[C@@]1(Cc2ccccc2I)c2ccccc2C(=O)N(Cc2ccccc2)[C@H]1c1ccc(CO)cc1`: the composite z-score in experiment [1] was found to be 1.45; in experiment [2], 0.461; in experiment [3], 0.715; in experiment [5], 0.954; in experiment [6] it was 1.28; in experiment [7] it was 0.136. The composite z-score in experiment [8] was 1.09; in experiment [9], 0.0622; in [10], 0.315; in experiment [11], 0.997; in [13], 0.337; in [14] it was 0.447. The composite z-score is -0.726 in experiment [15]; 0.0438 in experiment [16]; -0.0503 in [17]; -0.422 in [18]; 0.568 in experiment [19]; 1.4 in experiment [20]. Besides, the z-score in experiment [4] is -0.227 (inactive); in experiment [12] it was -1.09.

For `O=C1OCCC/C=C\[C@H]2OC34C=CCN(Cn5nnc6ccccc65)C(=O)[C@H]3N(CCCCCO)C(=O)[C@@H]4C12` (stereo not given in full), the composite z-score in experiment [1] is 0.957; in experiment [2], -0.118; in experiment [3], 0.584; in [5], -1.08; in [6], -1.7; in [7] it was -0.97. The composite z-score is -0.751 in experiment [8]; -1.45 in experiment [9]; 0.702 in experiment [10]; -0.921 in experiment [11]; -1.5 in experiment [13]; -0.709 in experiment [14]. Further, the composite z-score in [15] is -0.388; in experiment [16] it was -0.175; in [17], -0.0035; in experiment [18] it was -0.0894; in [19] it was -0.118; in experiment [20], -0.697. For the same compound, the z-score in experiment [4] is -0.586 (inactive); in experiment [12], 0.0311.

For the compound `O=C1OCCC=C[C@H]2OC34C=CCN(Cc5ccccc5)C(=O)[C@H]3N(CCCCCCO)C(=O)[C@@H]4C12` (stereo not given in full), the composite z-score in experiment [1] is 1.61; in experiment [2] it was -0.189; in [3] it was 0.33; in [5], -1.26; in [6], -0.578; in experiment [7], -0.83. Moreover, the composite z-score is -0.435 in [8]; -1.38 in [9]; -0.597 in experiment [10]; 1.04 in experiment [11]; -1.06 in experiment [13]; -0.214 in experiment [14]. Also, the composite z-score in [15] is 0.232; in [16], -0.343; in experiment [17], -0.233; in [18], -0.402; in experiment [19] it was 0.366; in experiment [20], -0.63. The z-score is -0.205 (inactive) in experiment [4] and -0.422 in [12].
